This is an account of results in ChEMBL document CHEMBL4513216, “Probing the Open Global Health Chemical Diversity Library for Multistage-Active Starting Points for Next-Generation Antimalarials” (ACS Infect Dis, 2020).

In all, about 68,000 compounds went through this assay and about 2,700 (4%) showed an effect of 50% or more. The full list was thinned out, with strong results kept by preference.

For the assay, the system named is Plasmodium berghei. In words: Screen against P. berghei liver stage (PbLuc), transformed with Luciferase, at 2uM. The class given is functional, HepG2. As to conditions: tested at 2 uM.
Turning to `O=C(NCC1CCCO1)N1CCN(Cc2ccc3c(c2)CCO3)CC1` (stereo not given), the INHIBITION stood at 78.42%.
`COCC(=O)N1CCCCC1c1nccc(C)n1` (stereo not given): the INHIBITION was 18.22%.
The same measure for `CNC(=O)c1cc(C)nc(C2(C)CCCN2c2cc(C)ncn2)n1` (stereo not given): -4.78%; for `COCC1(C(=O)N[C@H]2CN(c3noc(C)n3)C[C@@H]2C2CC2)CCC1`: 21.28%; for `COCC(=O)N1CC[C@H]2C[C@H](c3nnc(C4CC4)o3)O[C@@H]2C1`: 50.61%.
The same measure for `COc1ccccc1OCCC(=O)NCc1ncc(C)c(OC)c1C`: 40.51%.
For `CCC(C)N(Cc1ccncc1)C(=O)CCC(=O)OC` (stereo not given), the INHIBITION turned out to be -28.11%.
The value for `Cc1nnc2n1CCN(C(=O)c1cnc3c(cnn3C(C)C)c1)C2` was 17.48%; that for `O=C(c1cscn1)N1CCC2(CN(Cc3ccsc3)C2)C1` was -27.26%.
The value for `Cc1ncsc1CCN(C)C(=O)c1ccc(Cn2cnnn2)cc1` was 89.46%; that for `Cn1cc(N2CCC3(CCCN(Cc4ccoc4)C3)C2=O)cn1` (stereo not given) was 25.4%.
Regarding `CC1N(C)C(=O)COC12CCN(C(=O)Cc1ccsc1)CC2` (stereo not given), the INHIBITION turned out to be 2.18%.
The same measure for `CCO[C@H]1CO[C@@]2(CCCN(S(=O)(=O)c3ccccc3)C2)C1`: -89.74%; for `CN1CC2(CCN(C(=O)CCc3nc4cccnc4n3C)C2)OC1=O` (stereo not given): -31.03%.
The same measure for `COc1cccc(OCC(=O)NS(=O)(=O)c2ccc(Br)s2)c1`: -4.22%; for `O=C(C1COCCO1)N1CCN(Cc2ccc3c(c2)CCO3)CC1` (stereo not given): 83.96%.
The same measure for `COc1ccccc1CC(=O)N1CCC(NCc2cccnc2)CC1`: -135.87%; for `Cc1ncc(CN2CCC(O)(c3ccccc3F)CC2)cn1`: 4.19%.
As for `CCN(CC)S(=O)(=O)N1CCCC1c1cccc(Nc2ncc(C)s2)n1` (stereo not given), the INHIBITION was 56.16%.
The value for `CCOCC(=O)N1C[C@@H]2CC[C@H]1CN(C(=O)c1ccncc1)C2` was -3.87%.
For `CC1(C)Oc2ccc(NC(=O)c3ccc(=O)[nH]n3)cc2O1`, the INHIBITION worked out at 10.43%.
Regarding `Cc1ccc(N2CCCC(NCCS(C)(=O)=O)C2)nn1` (stereo not given), the INHIBITION turned out to be 52.6%.
Take `Cc1noc(CCCC(=O)N2CCCCC2CNS(C)(=O)=O)n1` (stereo not given): the INHIBITION was 30.58%.
Regarding `CCc1cc(N(C)Cc2[nH]nc3c2CCC3)nc(N2CCOCC2)n1`, the INHIBITION stood at 33.9%.
As to `OCCOCc1n[nH]c2c1CN(Cc1ccccn1)C2`, the INHIBITION was found to be 2.69%.
The value for `Cc1cnn(C2CN(CC(=O)NCCc3ccsc3)C2)c1` was -21.39%.
The value for `Cc1nccn1C1CCCN(C(=O)c2ccc(N(C)C)nc2)C1` (stereo not given) was 55.7%.
The same measure for `Cc1nnc([C@@H]2C[C@H]3CN(C4CCC4)C[C@H]3O2)[nH]1`: 4.07%; for `COCCN1CCC12CCN(c1ncccn1)C2` (stereo not given): 30.96%.
Turning to `Cc1cccc(N2CCC3(CCN(C(=O)c4cccnc4)CC3)C2)n1`, the INHIBITION is 7.29%.
The same measure for `Cc1cc(C)c(CNC(=O)N(C)Cc2cccc(F)c2)c(=O)[nH]1`: -9.17%; for `CNC(=O)c1cc2c(nc1NC(C)C)CCNCC2`: -9.98%.
The value for `CCCC1COCCN1Cc1ccc(C(=O)O)cc1` (stereo not given) was 55.7%; that for `CC(=O)N[C@H]1CCO[C@@H](c2cccc(NC(=O)c3ccc(=O)[nH]n3)c2)C1` was -3.15%; that for `CN1CCC2(CCCN(C(=O)c3cncn3C)C2)CC1` was 13.26%.
As for `O=C(NC1CCCCNC1=O)c1cc2ccccc2[nH]c1=O` (stereo not given), the INHIBITION is on record as -0.79%.
For the compound `CCn1ccnc1C1CCCN(C(=O)c2sc(C)nc2C)C1` (stereo not given), the INHIBITION was found to be 58.56%.
As to `Cc1cc(NS(=O)(=O)c2ccc(Cl)s2)ccc1-n1cccc1C(=O)O`, the INHIBITION is 31.15%.
Take `COC(C)(C)CNC(=O)C1CCC(=O)N(C2CCCC2)C1` (stereo not given): the INHIBITION is given as 8.03%.
On to `CC(c1ccncc1)N(C)S(C)(=O)=O` (stereo not given), for which the INHIBITION is -22.2%.
The same measure for `CC(C)C(c1cccnc1)N(C)C(=O)Cc1c(F)cccc1F` (stereo not given): 54.29%.
The same measure for `CNC(=O)c1ccc(NC(=O)NC(C)c2cc(C)oc2C)c(C)c1` (stereo not given): 41.05%; for `c1ccc2[nH]c(C3CCN(Cc4nc(C5CC5)no4)CC3)cc2c1`: -3.99%.
The same measure for `O=C(C1CN(c2ncc(F)cn2)CC12CCOCC2)N1CCOCC1` (stereo not given): -45.73%; for `CCOCC1c2c(cnn2CC2CC2)CCN1Cc1nccs1` (stereo not given): 26.64%.
As for `O=C(NCC(F)F)c1cc(-c2ccccc2)nc2ncnn12`, the INHIBITION is listed as 5.88%.
The same measure for `Cn1cc(CN2C[C@@H]3COC[C@]3(CNC(=O)c3ccsc3)C2)cn1`: 9.79%; for `Cc1nc(C)c(S(=O)(=O)NC(=O)c2ccsc2)s1`: 68.08%.
As to `CCn1nc(C(=O)N2CCNCC2C(=O)Nc2ccc(C)nc2)cc1C` (stereo not given), the INHIBITION is 3.82%.
The value for `N#Cc1ccc(N2CCC3(CC2)CC(Oc2cccnc2)CO3)cc1` (stereo not given) was 38.49%; that for `CC(CC(=O)NCCCn1cccn1)c1cccnc1` (stereo not given) was 74.51%.
The same measure for `COC(=O)CC(NC(=O)c1ccccc1OC)c1cccs1` (stereo not given): 53.58%; for `COC(=O)[C@H](C)NC(=O)c1cc(-c2cccc(Cl)c2)no1`: 11.28%; for `Cc1ccoc1C1=NNC(=CN2CCn3c(C)nnc3C2)O1`: -9.22%.
The same measure for `CC(C)c1cc(C(=O)NCC(O)C2CCOCC2)nn1C(C)(C)C` (stereo not given): -31.6%.
